Rows were chosen to be rich in hits. Some 4.2% of all compounds tested hit in one or more screens of this group.
Hsp70 activator – Hsp70 transcriptional activation, primary screen; HeLa Hsp70 promoter luciferase reporter, luminescence; scaled: vehicle 0, proteasome-inhibitor control 100%; activation, % at 10 µM; 200,000 compounds, 0.04% hits; AID 1203;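 active = activation above the mean across all tested compounds plus 3 SD, cutoff set per campaign, cut at about 5.5% in these data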;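 also: 100% = MG132 at 30 µM as the positive control and 0% = DMSO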
S1P4 antag – antagonists of human S1P4 receptor; inhibition, % at 4.98 µM; 220,000 compounds, 0.26% hits; O95977; S1P4-expressing cells, antagonist mode, reporter read-out; in the data active = inhibition above about 29%;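 also: 0% = wells stimulated with agonist and 100% = vehicle wells without agonist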
Target sequence (O95977 whole entry, looked up): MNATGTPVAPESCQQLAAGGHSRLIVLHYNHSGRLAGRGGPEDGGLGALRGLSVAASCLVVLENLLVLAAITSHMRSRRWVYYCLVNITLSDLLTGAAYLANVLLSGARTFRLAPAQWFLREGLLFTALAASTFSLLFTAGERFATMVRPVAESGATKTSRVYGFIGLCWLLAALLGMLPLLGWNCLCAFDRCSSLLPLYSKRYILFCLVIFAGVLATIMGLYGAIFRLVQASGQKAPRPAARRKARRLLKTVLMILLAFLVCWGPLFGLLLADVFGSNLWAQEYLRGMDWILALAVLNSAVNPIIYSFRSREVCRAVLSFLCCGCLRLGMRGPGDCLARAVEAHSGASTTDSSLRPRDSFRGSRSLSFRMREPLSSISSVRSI
S1P4 agonist – agonists of human S1P4 receptor. O95977. S1P4-expressing cell line, agonist reporter assay. activation, % at 4.98 µM. 220,000 compounds, 0.35% hits. AID 1509; in the data active = activation above about 11%;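 also: 0% = DMSO vehicle and 100% = reference agonist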
CHOP inh – blocks CHOP induction under ER stress | CHO-K1 CHOP-promoter luciferase, tunicamycin-induced, 15-18 h | 220,000 compounds, 3.8% hits | inhibition, % at 10 µM | AID 2732;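 active = compounds that reduced the stress-induced luciferase reporter signal by more than about 70% of percent inhibition, limit read from the data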;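 also: 0% = tunicamycin plus vehicle and 100% = wells without tunicamycin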
CHOP inh conf – confirmation of CHOP induction inhibitors. inhibition, % at 10 µM. CHO-CHOP promoter luciferase reporter, tunicamycin-induced, luminescence. shares compounds with CHOP inh. 2,100 compounds, 45% hits;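 active = mean of three repeat readings of reporter signal inhibition above a set limit, cut at about 70% in these data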;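 also: 0% = tunicamycin plus vehicle and 100% = wells lacking tunicamycin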
* = called active by the depositor; x = no result shown.

SMILES | Hsp70 activator | S1P4 antag | S1P4 agonist | CHOP inh | CHOP inh conf
O=Nc1ccc(O)c2ncccc12 | x | -9 | 2 | 106* | 108*
COc1cccc(NC(=O)Cc2ccccc2)c1 | 0 | -1 | 1 | -7 | x
CCCCOC(=O)c1cc(C)nc2ccc(Br)cc12 | 0 | 2 | 0 | 30 | x
CCC(=O)N1N=C(c2c(-c3ccccc3)c3cc(Cl)ccc3[nH]c2=O)CC1c1ccco1 (stereo unspecified) | 0 | -20 | 0 | 103* | 116*
CCOc1ccc(-c2nc(N)ncc2Oc2cccc(OC)c2)c(O)c1 | 0 | -21 | 4 | 110* | 25
O=C(Cc1ccccc1)NC(=S)Nc1cccc(C(F)(F)F)c1 | 0 | -26 | 0 | 108* | 102*
Cc1ccc2[nH]c(=O)c(C3C(C#N)=C(N)Oc4c3ccc3cccnc43)cc2c1 (stereo unspecified) | 0 | -6 | -3 | 97* | 28
CCNC(=O)c1ccc(N(C)S(=O)(=O)c2cccs2)cc1 | 0 | 2 | 1 | -1 | x
CCOC(=O)c1c(C)n(C)c2ccc(O)c(S(=O)(=O)c3ccccc3)c12 | 0 | -13 | 0 | 14 | x
CCOc1ccc(NC2=C(Cl)C(=O)N(Cc3ccccc3)C2=O)cc1 | 0 | -24 | 1 | 105* | 22
O=C(Nc1ccc(C(O)(C(F)(F)F)C(F)(F)F)cc1)c1ccc(Cl)c([N+](=O)[O-])c1 | 0 | -11 | 1 | 107* | 117*
FC(F)(F)c1cccc(N2CCN(Cc3cccnc3)CC2)c1 | 0 | -4 | 0 | 30 | x
CSc1cccc(NC(=O)COc2cccc3ccccc23)c1 | 0 | -1 | 0 | 106* | 16
Cn1cc([N+](=O)[O-])c(C(=O)N/N=C/c2cc3c(cc2Br)OCO3)n1 | 0 | -7 | 0 | 10 | x
Cc1cc(C)c2c(c1)/C(=N/Nc1ccc(S(N)(=O)=O)cc1[N+](=O)[O-])CCC2 | 0 | -1 | -2 | 16 | x
CS(=O)(=O)c1ccc(S(=O)CC(=O)OCc2ccccc2)c([N+](=O)[O-])c1 (stereo unspecified) | 0 | 29 | -3 | 107* | 128*
O=C(Nc1ccccc1)C1=C(c2ccccc2)S(=O)(=O)CCS1(=O)=O | 0 | 32* | 2 | 108* | 110*
O=C(Nc1ccccc1NC(=O)NC1CCCCC1)NC1CCCCC1 | 0 | -7 | -4 | 104* | 114*
CC(=O)c1cnc(N(C)C)s1 | 1 | -12 | 1 | 7 | x
Cc1cc(C)nc(NS(=O)(=O)c2ccc(NC(=O)c3cc(-c4ccccc4)nc4ccccc34)cc2)n1 | 0 | -2 | -1 | 102* | 25
Cc1ccc(NC(=O)c2cc(NC(=O)c3ccco3)ccc2N2CCOCC2)cc1 | 0 | 7 | -1 | 42 | x
O=S(=O)(NCC(Nc1ccccc1)c1ccccc1)c1ccc(Cl)cc1 (stereo unspecified) | 0 | 0 | 1 | 102* | 33
COc1cc(/C=C(\C#N)c2nc3ccccc3[nH]2)cc(Br)c1OCc1ccc(F)cc1 | 0 | 1 | 2 | 104* | 84*
CCOC(=O)c1ccc(NC(=O)CN2C(=O)NC3(CCC(C)CC3)C2=O)cc1 (stereo unspecified) | 0 | -2 | 2 | 10 | x
CC1CCC(C(C)C)C(OCC(O)CN2CCN(Cc3ccccc3)CC2)C1 (stereo unspecified) | 0 | 8 | -2 | 99* | 104*
SMILES | Hsp70 activator | S1P4 antag | S1P4 agonist | CHOP inh | CHOP inh conf
Cc1ccc(C2=NN(C(=O)c3cccs3)C(c3ccccc3O)C2)cc1 (stereo unspecified) | 0 | -9 | -2 | 103* | 105*
CCOC(=O)C1=C(C)N(C)C(C)=C(C(=O)OCC)C1c1ccc(C(=O)OC)cc1 | 0 | 9 | -2 | 28 | x
N#CC(C#N)=C1C=CC=CN1/C(=C\c1ccccc1)C(=O)c1cccs1 | 0 | 3 | 1 | 44 | x
CSc1cccc(NC(=O)CCC(=O)O)c1 | 0 | -7 | 2 | 26 | x
Nc1ccc2c(c1)COC2=O | 0 | -8 | -1 | 45 | x
Cc1ccc(/C=C/C(=O)N2CCN(c3cccc(C(F)(F)F)c3)CC2)cc1 | 0 | -7 | 0 | 66 | x
COc1cc(OC)c(OC)cc1/C=N/NC(=O)c1ccc(=O)n(C)c1 | 0 | -12 | -1 | -10 | x
Cc1cccc(C(=O)N(c2ccccn2)C(C)c2ccco2)c1 (stereo unspecified) | 0 | 1 | -2 | -4 | x
CCOc1ccc(C(C)NC(=O)c2cccnc2OCC)cc1OCC (stereo unspecified) | 0 | 0 | 1 | -4 | x
O=S(=O)(Nc1cc(Sc2cccc3cccnc23)c(O)c2ccccc12)c1ccc(F)cc1 | 1 | 6 | -2 | 107* | 108*
CN(C)S(=O)(=O)c1ccc(C(=O)OCc2ccc(C#N)cc2)cc1 | 0 | 7 | 0 | -1 | x

Compound activity as filed in PubChem BioAssay.
